SARS PLP yeast – qHTS of Yeast-based Assay for SARS-CoV PLP | S. cerevisiae expressing SARS-CoV PLpro, growth rescue | Potency, µM (top dose mostly 32.9 µM), for the others: at the top dose activity, positive = growth rescue, hits mostly activators | 0.19% of 330,000 active | AID 485353, 2010; calls by dose curve; note: 0% is about no effect; nearly all actives have a fitted effect of over 55% in size
AmpC detergent – qHTS Inhibitors of AmpC Beta-Lactamase (assay with detergent) | AmpC hydrolysis of nitrocefin, absorbance 480 nm, 0.01% Triton | Potency, µM (doses to about 114 µM), inactives show at the highest dose activity change, negative = inhibition, most hits filed as inhibitors | 0.041% of 370,000 active;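 note: 0% = no-compound wells and -100% = no-enzyme wells; nearly all actives have a fitted effect of over 25% in size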
Target sequence (P00811 whole entry, looked up): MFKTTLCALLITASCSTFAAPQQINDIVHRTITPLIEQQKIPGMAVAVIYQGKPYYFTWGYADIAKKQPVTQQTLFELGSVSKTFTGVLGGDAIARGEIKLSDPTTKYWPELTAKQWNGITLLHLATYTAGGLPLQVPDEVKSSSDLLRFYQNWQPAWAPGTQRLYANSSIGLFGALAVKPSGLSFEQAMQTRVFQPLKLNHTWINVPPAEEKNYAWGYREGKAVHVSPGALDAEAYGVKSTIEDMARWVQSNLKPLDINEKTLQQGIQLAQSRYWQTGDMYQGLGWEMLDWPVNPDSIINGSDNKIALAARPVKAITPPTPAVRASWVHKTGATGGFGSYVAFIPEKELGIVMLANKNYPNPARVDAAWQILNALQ
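20 mM phosphate pH 7.0 + 0.01% (detergent screen) or 0.0001% Triton X-100; 5.3 nM AmpC reagent; cpd preinc 15 min RT; nitrocefin (800 uM stock) to start; A480 q20 s × 4 min; Activity was normalised to no-enzyme and no-compound control wells.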
AMA1-RON2 inh – qHTS for Inhibitors of AMA1-RON; Towards Development of Antimalarial Drug Lead: Primary Screen. AlphaScreen AMA1-biotinylated RON2 peptide binding. Potency, µM (series often up to 58.2 µM), for inactives: at the highest dose activity change, negative = inhibition, most hits filed as inhibitors. 0.2% of 360,000 active;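 note: 0% = vehicle wells and -100% = peptide control; nearly all actives have a fitted effect of over 45% in size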
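AMA1 (3D7) with his tag at 25 nM final met compounds first, then biotinylated RON2 peptide at 25 nM; detection used donor plus acceptor beads, 10 µg/mL apiece, read by AlphaScreen after 30 min at room temperature.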
Vaccinia Venus – qHTS for Stage-Specific Inhibitors of Vaccinia Orthopoxvirus: Venus Reporter Primary qHTS; Potency, µM (doses to about 36.5 µM), for inactives: at the highest dose activity change, negative = inhibition, most hits filed as inhibitors; Vaccinia virus Venus reporter expression, fluorescence; AID 720580, 2013; 0.46% of 330,000 active; calls by dose curve; tested in A549 cells; note: % is set by controls: 0 for no effect and ±100 for the full control effect; nearly all actives have a fitted effect of over 30% in size
VACV mCherry inh – qHTS for Stage-Specific Inhibitors of Vaccinia Orthopoxvirus: mCherry Reporter Primary qHTS; Vaccinia virus mCherry reporter infection, fluorescence; 0.63% of 310,000 active; AID 720579, 2013; Potency, µM (highest dose often 36.5 µM), for the others: at the top dose activity change, negative = inhibition, usual class: inhibitors; calls by dose curve; tested in A549 cells; note: % is set by controls: 0 for no effect and ±100 for the full control effect; nearly all actives have a fitted effect of over 35% in size
AmpC no deterg – qHTS Inhibitors of AmpC Beta-Lactamase (assay without detergent); P00811; Potency, µM (doses to about 57.1 µM), inactives show at the top dose activity change, negative = inhibition, hits mostly inhibitors; 0.52% of 330,000 active; AmpC nitrocefin hydrolysis, absorbance 480 nm, 0.0001% Triton; AID 485341, 2010;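 note: plate controls were no compound for no effect and no enzyme for full effect; nearly all actives have a fitted effect of over 20% in size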
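20 mM phosphate pH 7.0 + 0.01% (detergent screen) or 0.0001% Triton X-100; 5.3 nM AmpC reagent; cpd preinc 15 min RT; nitrocefin (800 uM stock) to start; A480 q20 s × 4 min; Activity was normalised to no-enzyme and no-compound control wells.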
* = called active by the depositor; ! = repeats disagree. This is a sample that favours compounds with a hit; in the whole collection about 1.4% have one here. Unless noted, calls come from the whole dose curve; as a rule, active = well fitted curve in the direction sought with a large enough effect; inconclusive = small, poorly fitted or top-dose-only effect, or another doubt; inactive = no such curve, though single readings can be large; an effect the other way counts as inactive or inconclusive. Potency is the fitted concentration of half-maximal effect.

C=C1c2cccc(O)c2C(O)=C2C(=O)[C@]3(O)C(O)=C(C(N)=O)C(=O)[C@@H](N(C)C)[C@@H]3[C@@H](O)[C@H]12 was read as SARS PLP yeast 0.7%, AmpC detergent inconclusive, AMA1-RON2 inh 3.16µM*, Vaccinia Venus -6.4%, VACV mCherry inh -12.0% and AmpC no deterg -31.9%.
For CC(NC(=O)c1cccnc1)c1nnc2n1CCN(Cc1ccc(-c3ccccc3)cc1)CC2 (stereo not drawn) the results were Vaccinia Venus -1.5% and VACV mCherry inh -11.2%.
For CCC12CN3CCN(CC(C3)/C1=N/NC(N)=O)C2 the results were SARS PLP yeast -7.5%, AmpC detergent -14.5%, AMA1-RON2 inh -17.7%, Vaccinia Venus -1.8%, VACV mCherry inh -1.8% and AmpC no deterg -13.5%.
Screening CCOC(=O)C/C(C)=N/NC(=O)CN(c1ccc(Br)cc1)S(=O)(=O)c1ccccc1 returned SARS PLP yeast 9.6%, AmpC detergent -0.7%, AMA1-RON2 inh 83.8%, Vaccinia Venus -12.0%, VACV mCherry inh -13.1% and AmpC no deterg 22.4µM*.
`COc1cc2c(NC3CCN(C(C)C)CC3)nc(N3CCCN(C)CC3)nc2cc1OCCOCCN(C)C` gave Vaccinia Venus 1.78µM* and VACV mCherry inh 1.58µM*.
For Cc1csc(N/N=C/c2c(F)cccc2Cl)n1 the results were SARS PLP yeast -5.9%, AmpC detergent 2.8%, AMA1-RON2 inh 81.1%, Vaccinia Venus 5.01µM*, VACV mCherry inh 3.55µM* and AmpC no deterg -32.2%.
For C=CCn1c(SCC(=O)NCc2ccco2)nnc1-c1cccc(N(C)C)c1 the results were Vaccinia Venus -20.2% and VACV mCherry inh -14.0%.
`CCc1ccc(N(C(=O)c2ccco2)C(C(=O)NC2CCCC2)c2ccncc2)cc1` (stereo not drawn) gave SARS PLP yeast -3.2%, AmpC detergent 2.3%, AMA1-RON2 inh -0.2%, Vaccinia Venus -10.2%, VACV mCherry inh -19.5% and AmpC no deterg 17.9%.
Screening CCCC(=O)N(Cc1cc(=O)[nH]c2ccccc12)c1cccc(C)c1 returned SARS PLP yeast 2.4%, AmpC detergent 1.7%, AMA1-RON2 inh -4.3%, Vaccinia Venus -11.4%, VACV mCherry inh inactive and AmpC no deterg -1.8%.
`CC(C)N1CCc2c(sc(NC(=O)c3ccc([N+](=O)[O-])o3)c2C(N)=O)C1` gave SARS PLP yeast 0.8%, AmpC detergent -1.7% and AmpC no deterg -11.1%.
`O=c1[nH]c(=O)n(CCC2=CCCCC2)c(O)c1/C=N/Nc1cccc2ccccc12` gave SARS PLP yeast -0.7%, AmpC detergent 4.0%, AMA1-RON2 inh 21.2%, Vaccinia Venus 6.7%, VACV mCherry inh inconclusive and AmpC no deterg 28.2µM*.
Screening CCCCCn1c(Sc2nc3ccccc3s2)nc2c1c(=O)[nH]c(=O)n2C returned SARS PLP yeast 10.5%, AmpC detergent -10.8%, AMA1-RON2 inh -5.2%, Vaccinia Venus 10µM*, VACV mCherry inh 10µM* and AmpC no deterg 63.6%.
O=C(Nc1ccc([N+](=O)[O-])cc1)Nc1ccc(OC(F)F)c(Cl)c1 was read as SARS PLP yeast -122.6%, AmpC detergent -9.8%, AMA1-RON2 inh -1.6%, Vaccinia Venus 8.91µM*, VACV mCherry inh inconclusive and AmpC no deterg -18.9%.
O=c1[nH]c(=S)n(C2CC2)c(O)c1/C=N/Nc1ccccc1 was read as SARS PLP yeast -22.6%, AmpC detergent -11.3%, AMA1-RON2 inh 28.1%, Vaccinia Venus 1.3%, VACV mCherry inh -6.6% and AmpC no deterg 12.6µM*.
`COc1cc(/C=C2\SC(N)=NC2=O)ccc1OCC(=O)Nc1ccc(C)cc1` gave SARS PLP yeast 4.4%, AmpC detergent inconclusive, AMA1-RON2 inh 9.9%, Vaccinia Venus 2.0%, VACV mCherry inh inactive and AmpC no deterg 10µM*.
For S=C1NC2=C(CCC/C2=C\c2ccc(Cl)cc2)C(c2ccc(Cl)cc2)N1 (stereo not drawn) the results were SARS PLP yeast -0.7%, AmpC detergent 0.2%, AMA1-RON2 inh 37.9%, Vaccinia Venus -19.5%, VACV mCherry inh inconclusive and AmpC no deterg -53.0%.
For CC1CC(C)C(=NNC(N)=O)C(C(O)CC2CCC(=O)NC2=O)C1 (stereo not drawn) the results were AMA1-RON2 inh -9.2%, Vaccinia Venus 7.94µM* and VACV mCherry inh inconclusive.
Screening CC1CCc2nn(CC(=O)NCCC3=CCCCC3)cc2C1 (stereo not drawn) returned SARS PLP yeast -1.4%, AmpC detergent inconclusive, AMA1-RON2 inh 5.5%, Vaccinia Venus -15.5%, VACV mCherry inh -7.1% and AmpC no deterg 0.562µM*.
For Cc1cc(N)n2nc(C)c(-c3ccc(Cl)cc3)c2n1 the results were SARS PLP yeast -6.5%, AmpC detergent -0.6%, AMA1-RON2 inh -7.6%, Vaccinia Venus inconclusive, VACV mCherry inh inconclusive and AmpC no deterg -2.4%.
For Cc1nc2c(=O)[nH]c(=S)[nH]c2[nH]c1=O the results were AMA1-RON2 inh 28.2µM*, Vaccinia Venus 3.9% and VACV mCherry inh inactive.
For Cc1ncc2c(c1CNC(=O)c1cncs1)CCN(C(=O)c1ccc(-c3ccccc3)cc1)C2 the results were Vaccinia Venus -11.7% and VACV mCherry inh -19.4%.
O=[N+]([O-])c1cc([N+](=O)[O-])c(Oc2cccc3ccccc23)cc1NN1CCCCC1 was read as AMA1-RON2 inh -14.9%, Vaccinia Venus -20.4% and VACV mCherry inh -4.3%.
O=C(Cn1nnc(-c2ccccc2)n1)Nc1cccc(S(=O)(=O)N2CCOCC2)c1 was read as SARS PLP yeast 1.3%, AmpC detergent 0.0%, AMA1-RON2 inh 0.8%, Vaccinia Venus -12.0%, VACV mCherry inh -7.8% and AmpC no deterg 17.8µM*.
For Cc1cc(O)c(CN2CCN(c3ccccc3)CC2)c2oc(=O)cc(C)c12 the results were AmpC detergent 1.2%, Vaccinia Venus -12.0% and VACV mCherry inh -10.4%.
COc1ccccc1CCNc1ncnc2sc(C(=O)N3CCCC3)c(C)c12 was read as Vaccinia Venus -8.2% and VACV mCherry inh -12.0%.
For Cn1c(SCC(=O)NCc2ccco2)nnc1-c1ccc(NC(=O)c2ccccc2)cc1 the results were Vaccinia Venus -16.3% and VACV mCherry inh -21.4%.
